Bead autofluor: counter-screen for toxin protease inhibitors: compound fluorescence; compound autofluorescence counterscreen, microsphere flow cytometry; active compounds read high; fluorescence intensity (test concentration not listed); 360,000 compounds, 3.1% hits; in the data active means fluorescence intensity above about 16000; inconclusive means no clear call, values can overlap the other calls
Anthrax LF inh2: inhibitors of Bacillus anthracis lethal factor protease; P15917; multiplex microsphere protease cleavage assay, LF; inhibition, % at 10 µM; 360,000 compounds, 0.12% hits; AID 588501; further: plate controls were buffer without enzyme for full effect and enzyme alone for no effect
BoNT A protease: inhibitors of Botulinum neurotoxin A light chain protease; inhibition, % at 10 µM; AID 588499; multiplex microsphere protease substrate cleavage, flow cytometry; 360,000 compounds, 0.17% hits; further: plate controls were buffer without enzyme for full effect and enzyme alone for no effect
VHR inh abs: blocks human VHR1 dual specificity phosphatase | recombinant VHR phosphatase, pNPP absorbance | 290,000 compounds, 0.52% hits | P51452 | inhibition, % at 13.3 µM; in the data active means inhibition above about 50%
Target sequence (P51452 whole entry, looked up): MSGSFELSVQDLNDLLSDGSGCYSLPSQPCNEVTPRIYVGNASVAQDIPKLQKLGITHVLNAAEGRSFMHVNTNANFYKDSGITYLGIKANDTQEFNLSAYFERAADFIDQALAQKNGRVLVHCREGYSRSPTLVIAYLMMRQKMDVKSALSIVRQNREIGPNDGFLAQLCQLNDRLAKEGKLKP
MazF activator: increases E. coli MazEF RNase cleavage of RNA; P0AE70; FAM/BHQ RNA-DNA oligo cleavage fluorescence, 5 h; activation, % at 20 µM; 350,000 compounds, 0.32% hits; in the data active means activation above about 50%
Target sequence (P0AE70 whole entry, looked up): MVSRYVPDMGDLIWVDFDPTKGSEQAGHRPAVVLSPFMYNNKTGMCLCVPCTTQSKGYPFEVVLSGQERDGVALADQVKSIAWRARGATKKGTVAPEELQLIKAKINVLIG
BoNT-F LC inh: BoNT F light chain protease inhibition; Multiplex microsphere protease cleavage assay, flow cytometry; inhibition, % at 10 µM; 360,000 compounds, 0.22% hits; AID 588497; in the data active means inhibition above about 35%, passing the limit was not always enough; inconclusive means no clear call, values can overlap the other calls; further: plate controls were buffer without enzyme for full effect and enzyme alone for no effect
Active calls of the source: *; u = inconclusive; x = not tested or not shown; + = active, no number; ! = a repeat was not active. This is a sample that favours compounds with a hit; in the whole collection about 4.1% have one here. Unless noted, no stated cut-off is given here; in the data, active means inhibition above about 30%; inconclusive means no clear call, values can overlap the other calls; inactive means below that.

SMILES	Bead autofluor	Anthrax LF inh2	BoNT A protease	VHR inh abs	MazF activator	BoNT-F LC inh
CCN1CCN(C(=O)c2cc(S(=O)(=O)N3CCCCC3)ccc2Cl)CC1	6548	-1	-3	10	0	-12
CCOC(=O)c1ccc(O)c(-n2cc3c(c2-c2ccccc2)c(=O)n(C)c(=O)n3C)c1	5614	0	1	x	x	3
Cc1cccc(C=Nc2ccccc2C(N)=O)c1	24521*	-6	-4	41	4	-5
CCn1c(SCC(=O)NCc2ccccc2)nnc1-c1c[nH]c2ccccc12	22868*	-7	1	25	4	-2
Cc1cccc(OCC(=O)Nc2ccc3nc(C)sc3c2)c1	3368	4	1	-6	20	2
Cc1cc(C)cc(C(=O)N2CC(C)OC(C)C2)c1 (stereo not drawn)	22829*	0	u	12	8	-1
CCOc1ccc(CCNC(=O)C2CC(=O)N(Cc3ccc(OC)cc3)C2)cc1OCC (stereo not drawn)	5507	-2	2	18	5	2
COc1ccc(C(=O)Nc2ccc(C)cn2)c(OC)c1	21063*	-2	-4	-5	18	-6
Cc1c(C(=O)NC(C)c2ccncc2)oc2ccccc12 (stereo not drawn)	21661*	-3	u	-4	17	-1
O=C(Nc1nnc(C2CCCO2)s1)c1ccc(Br)cc1 (stereo not drawn)	23157*	-4	0	0	0	0
CC(C)(C)c1ccc(C(=O)CSc2nc3ccccc3c(=O)[nH]2)cc1	10936	0	0	31	51*	3
O=C(NCCc1ccco1)C(=O)NCC1CCCN1S(=O)(=O)c1ccccc1 (stereo not drawn)	u	u	u	x	-10	u
O=C(CC(NC(=O)c1ccccc1Cl)c1ccccc1)Nc1ccc2c(c1)OCO2 (stereo not drawn)	20052*	0	1	7	0	0
O=C(NCCc1cccc(Cl)c1)C1CCC(=O)N(Cc2ccc(Cl)cc2)C1 (stereo not drawn)	6097	-3	0	59*	-4	-7
Cc1nc(Sc2ccccc2)c(C#N)c(C)c1[N+](=O)[O-]	3839	30*	0	0	2	u
O=C1/C(=C/c2cccnc2)Oc2cc(OS(=O)(=O)c3ccccc3)ccc21	10783	2	0	-23	-2	-1
O=C(NCCOc1ccc(F)cc1)C1CCC(=O)N(Cc2ccc(Cl)cc2)C1 (stereo not drawn)	3471	-6	0	x	6	0
COc1ccc(N2CCN(S(=O)(=O)c3ccc(Cl)c(C(F)(F)F)c3)CC2)cc1	9321	-10	0	-8	-7	6
COc1ccccc1N1CCN(Cc2cccc(OC)c2O)CC1	21009*	-6	7	46	1	8
COc1cccc(/C=C/C(=O)NNC(=O)c2ccco2)c1OC	2924	1	0	x	8	7
O=C(N/C(=C/c1ccco1)C(=O)N1CCCCCC1)c1ccccc1	3152	4	3	30	2	13
CC(C)(C)OC(=O)N1CCc2onc(-c3ccc(N)cc3)c2C1=O	3799	-8	0	x	4	-5
Cc1[nH]c2ccccc2c(=O)c1CN1CCCCCC1	3388	7	-2	-1	-5	1
CCC1CCCCN1CC(=O)c1c(C)[nH]c2ccc(OC)cc12 (stereo not drawn)	5804	6	-9	-4	-16	u
Clc1ccc(-c2nn3c(-c4ccccn4)nnc3s2)c(Cl)c1	x	x	x	15	x	x
SMILES	Bead autofluor	Anthrax LF inh2	BoNT A protease	VHR inh abs	MazF activator	BoNT-F LC inh
Cc1nc2nc(C)c(CCC(=O)N3CCN(c4ccccn4)CC3)c(C)n2n1	23157*	-5	-1	23	-3	-3
Cc1nc2ccc(C(=O)N3CCN(Cc4ccccc4)CC3)cc2[nH]1	3729	-9	-1	-15	9	-7
COc1nc(NC(C)(C)C)nc(Oc2ccc(=O)n(-c3ccccc3)n2)n1	21751*	0	0	12	6	-1
CCCCCCCCNC(=O)/C(C#N)=C/c1ccccc1[N+](=O)[O-]	1924	-1	0	12	122*	2
C=CCN1CC(c2nc3ccccc3n2CCOc2ccccc2)CC1=O (stereo not drawn)	22558*	0	-2	6	-5	-4
COC(=O)C[C@@H]1C[C@H]2c3cc(N(C)C)ccc3O[C@H]2[C@H](CO)O1	3682	-7	0	x	3	-2
CCOC(=O)c1sc(NC(=O)C2CC(=O)N(c3ccc(OCC)cc3)C2)nc1C (stereo not drawn)	2855	0	2	-29	7	24
COC(=O)C(NC(=O)C(NC(=O)c1ccccc1)C(C)C)C(C)C (stereo not drawn)	22539*	1	1	2	7	2
Cc1cc(C)c2c(CN3CCN(c4ccccc4F)CC3)cc(=O)oc2c1	4197	-8	-1	x	x	9
CCOC(=O)c1c(C)n(C)c2ccc(O)c(S(=O)(=O)c3ccccc3)c12	24053*	-1	-2	8	3	-2
CCC(C)(C(=O)NC1CCCCC1)N(C(=O)c1cnccn1)c1c(C)n(C)n(-c2ccccc2)c1=O (stereo not drawn)	21469*	0	u	12	1	-2
CCOC(=O)C1=C(O)/C(=C/c2cn(CC(=O)NCC3CCCO3)c3ccccc23)SC1=Nc1ccc(C)cc1 (stereo not drawn)	2940	4	3	x	+	23
Cc1cccc(OCC(=O)Nc2cc(NC(=O)COc3cccc(C)c3)cc(C(=O)O)c2)c1	3428	-2	1	39	-7	2
COC(=O)C1=C(C)OC(N)=C(C#N)C1c1ccccc1F (stereo not drawn)	10345	-3	0	10	0	-4
COCCn1c(SCc2nc3ccccc3c(=O)[nH]2)nnc1-c1ccncc1	16786*	-2	u	-7	7	-2
N#Cc1c(N)nc(SCC(=O)C23CC4CC(CC(C4)C2)C3)c(C#N)c1-c1ccc(Cl)cc1	2861	1	0	22	-9	-1
Cc1ccc2c(CN3CCC(C)CC3)cc(=O)oc2c1C	4034	-2	0	53*	0	-28
C[C@H]1CN([C@@H](C)CO)C(=O)c2cc(-c3cccc(C#N)c3)cnc2O[C@H]1CN(C)C(=O)c1ccccn1	3368	1	0	x	10	4
COc1ccc(C(=O)N2CCN(S(=O)(=O)c3ccc(F)cc3)CC2)cc1OC	2477	-1	0	32	3	-1
O=C(CCS(=O)(=O)c1ccc(Br)cc1)N1CCN(c2ccc(Cl)cc2)CC1	20319*	-1	0	6	-2	-1
C/C(=N\NC(=O)CN1CCN(S(=O)(=O)c2ccc(C)cc2)CC1)c1ccc(O)cc1	3954	0	1	0	14	-1
CCOc1ccc(NC(=O)COC(=O)C2COc3ccccc3O2)cc1 (stereo not drawn)	3833	-3	0	x	9	1
CCCCN1CC(=O)N2[C@H]3c4cc(Br)ccc4OC[C@@H]3[C@H](C(=O)OCC)[C@]2(C)C1=O	3899	-3	0	x	8	2
Cn1c(SCC(=O)N2CCCc3ccccc32)nnc1-c1cccs1	23321*	-4	-1	-8	9	1

From PubChem
